Laboratory results as given in the supplement of paper PMC11732987, “Enantioselective OTUD7B fragment discovery through chemoproteomics screening and high-throughput optimisation” (Communications Chemistry, 2025).

How the values were obtained:
Test in all cases: log2 ratio of Biotin-Ahx-Ub-VS probe labelling (fragment/DMSO); higher = less target engagement (more negative = stronger competition), active = hit call of the paper (q ≤ 0.05, log2 ratio ≤ -1)
Conditions in all cases: compound concentration: 200 uM; treatment time: 3 h
USP42 = target: T1, USP42 (UniProt Q9H9J4)
T1 sequence (whole entry): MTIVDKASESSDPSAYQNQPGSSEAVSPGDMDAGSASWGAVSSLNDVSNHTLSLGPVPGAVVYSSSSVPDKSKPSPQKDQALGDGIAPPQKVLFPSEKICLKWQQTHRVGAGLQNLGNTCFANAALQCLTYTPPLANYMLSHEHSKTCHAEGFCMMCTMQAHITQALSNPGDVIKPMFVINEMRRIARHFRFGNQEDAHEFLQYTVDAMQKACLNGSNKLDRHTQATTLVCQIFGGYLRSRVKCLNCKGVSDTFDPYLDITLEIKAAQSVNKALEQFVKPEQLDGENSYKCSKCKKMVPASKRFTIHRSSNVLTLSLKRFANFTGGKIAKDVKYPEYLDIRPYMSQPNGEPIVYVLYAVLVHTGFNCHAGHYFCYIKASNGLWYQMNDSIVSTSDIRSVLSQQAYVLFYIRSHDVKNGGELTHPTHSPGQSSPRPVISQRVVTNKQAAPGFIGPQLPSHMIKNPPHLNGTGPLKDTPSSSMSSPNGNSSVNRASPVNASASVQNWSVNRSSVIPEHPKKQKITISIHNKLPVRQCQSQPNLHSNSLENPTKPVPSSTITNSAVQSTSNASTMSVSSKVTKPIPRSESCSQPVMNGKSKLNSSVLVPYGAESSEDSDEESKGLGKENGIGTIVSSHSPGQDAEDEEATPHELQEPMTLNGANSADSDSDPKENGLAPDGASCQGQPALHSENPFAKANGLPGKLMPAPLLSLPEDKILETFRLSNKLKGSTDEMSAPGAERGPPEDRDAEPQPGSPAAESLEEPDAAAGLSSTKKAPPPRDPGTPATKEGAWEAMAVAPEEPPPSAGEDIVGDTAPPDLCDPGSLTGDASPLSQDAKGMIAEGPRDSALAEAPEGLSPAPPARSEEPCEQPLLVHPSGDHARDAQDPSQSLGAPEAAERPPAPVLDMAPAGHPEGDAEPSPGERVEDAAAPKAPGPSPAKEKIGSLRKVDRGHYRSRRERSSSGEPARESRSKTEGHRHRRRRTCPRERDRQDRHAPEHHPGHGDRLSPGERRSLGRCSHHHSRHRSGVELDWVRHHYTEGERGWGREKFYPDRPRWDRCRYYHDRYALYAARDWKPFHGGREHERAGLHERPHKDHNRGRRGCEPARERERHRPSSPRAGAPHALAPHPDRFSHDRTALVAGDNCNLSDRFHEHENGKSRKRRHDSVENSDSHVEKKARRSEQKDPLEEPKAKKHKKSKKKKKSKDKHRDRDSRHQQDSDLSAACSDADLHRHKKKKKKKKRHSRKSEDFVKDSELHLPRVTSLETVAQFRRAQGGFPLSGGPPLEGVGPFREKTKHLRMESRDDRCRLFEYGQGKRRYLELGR
Outline: (§1)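 HEK293T lysate (495 µg per sample, in Tris/CHAPS/IGEPAL buffer with protease inhibitors) was exposed in triplicate for 3 h to fragment at 200 µM or to vehicle, then to Biotin-Ahx-Ub-VS at 0.5 µM final for 1 h. Labelled DUBs were enriched on NeutrAvidin, digested with LysC and trypsin, and analysed by diaPASEF LC-MS/MS. Spectronaut label-free quantities were normalised to the global median, and values are average log2 ratios of fragment over vehicle from an unpaired t-test. Only proteins with ≥2 unique peptides were used.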

USP46 = USP46 (UniProt P62068)
Outline: as §1

USP47 = target: T2, USP47 (UniProt Q96K76)
T2 sequence (whole entry): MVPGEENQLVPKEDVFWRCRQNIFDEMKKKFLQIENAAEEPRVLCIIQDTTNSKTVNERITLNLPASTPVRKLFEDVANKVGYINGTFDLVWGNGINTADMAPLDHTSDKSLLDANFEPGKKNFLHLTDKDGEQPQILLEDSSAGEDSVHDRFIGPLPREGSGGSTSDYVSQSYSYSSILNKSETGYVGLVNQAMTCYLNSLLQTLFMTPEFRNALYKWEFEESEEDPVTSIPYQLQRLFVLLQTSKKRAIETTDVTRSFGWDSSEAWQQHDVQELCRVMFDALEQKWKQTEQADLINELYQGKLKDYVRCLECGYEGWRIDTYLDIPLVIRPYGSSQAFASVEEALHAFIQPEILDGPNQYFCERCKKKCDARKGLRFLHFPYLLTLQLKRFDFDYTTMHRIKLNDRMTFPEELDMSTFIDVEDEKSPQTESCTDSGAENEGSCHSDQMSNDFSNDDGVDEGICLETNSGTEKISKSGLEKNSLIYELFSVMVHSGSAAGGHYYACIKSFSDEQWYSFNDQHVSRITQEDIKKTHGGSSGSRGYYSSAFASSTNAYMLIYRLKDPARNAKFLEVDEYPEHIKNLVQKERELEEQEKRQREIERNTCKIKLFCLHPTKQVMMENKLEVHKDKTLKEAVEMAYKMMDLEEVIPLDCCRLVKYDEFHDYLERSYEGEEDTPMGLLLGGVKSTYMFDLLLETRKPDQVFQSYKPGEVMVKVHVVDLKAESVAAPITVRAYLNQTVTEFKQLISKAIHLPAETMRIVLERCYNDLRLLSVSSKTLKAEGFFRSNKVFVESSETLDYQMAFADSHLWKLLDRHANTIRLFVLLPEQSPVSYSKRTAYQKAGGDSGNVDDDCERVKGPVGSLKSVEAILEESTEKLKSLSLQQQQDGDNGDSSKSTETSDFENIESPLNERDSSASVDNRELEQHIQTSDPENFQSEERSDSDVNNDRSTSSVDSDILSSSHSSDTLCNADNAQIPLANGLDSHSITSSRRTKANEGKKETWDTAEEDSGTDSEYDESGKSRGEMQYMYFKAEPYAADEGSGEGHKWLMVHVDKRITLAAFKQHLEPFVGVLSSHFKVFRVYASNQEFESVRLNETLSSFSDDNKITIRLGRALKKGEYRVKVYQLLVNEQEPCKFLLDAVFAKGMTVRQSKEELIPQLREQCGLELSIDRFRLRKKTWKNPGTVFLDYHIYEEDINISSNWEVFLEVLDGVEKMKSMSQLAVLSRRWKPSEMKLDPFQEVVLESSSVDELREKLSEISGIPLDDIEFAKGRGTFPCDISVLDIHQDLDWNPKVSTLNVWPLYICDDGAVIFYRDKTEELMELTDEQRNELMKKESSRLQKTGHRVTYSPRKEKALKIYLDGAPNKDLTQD
Outline: as §1

USP48 = target: T3, USP48 (UniProt Q86UV5)
T3 sequence (whole entry): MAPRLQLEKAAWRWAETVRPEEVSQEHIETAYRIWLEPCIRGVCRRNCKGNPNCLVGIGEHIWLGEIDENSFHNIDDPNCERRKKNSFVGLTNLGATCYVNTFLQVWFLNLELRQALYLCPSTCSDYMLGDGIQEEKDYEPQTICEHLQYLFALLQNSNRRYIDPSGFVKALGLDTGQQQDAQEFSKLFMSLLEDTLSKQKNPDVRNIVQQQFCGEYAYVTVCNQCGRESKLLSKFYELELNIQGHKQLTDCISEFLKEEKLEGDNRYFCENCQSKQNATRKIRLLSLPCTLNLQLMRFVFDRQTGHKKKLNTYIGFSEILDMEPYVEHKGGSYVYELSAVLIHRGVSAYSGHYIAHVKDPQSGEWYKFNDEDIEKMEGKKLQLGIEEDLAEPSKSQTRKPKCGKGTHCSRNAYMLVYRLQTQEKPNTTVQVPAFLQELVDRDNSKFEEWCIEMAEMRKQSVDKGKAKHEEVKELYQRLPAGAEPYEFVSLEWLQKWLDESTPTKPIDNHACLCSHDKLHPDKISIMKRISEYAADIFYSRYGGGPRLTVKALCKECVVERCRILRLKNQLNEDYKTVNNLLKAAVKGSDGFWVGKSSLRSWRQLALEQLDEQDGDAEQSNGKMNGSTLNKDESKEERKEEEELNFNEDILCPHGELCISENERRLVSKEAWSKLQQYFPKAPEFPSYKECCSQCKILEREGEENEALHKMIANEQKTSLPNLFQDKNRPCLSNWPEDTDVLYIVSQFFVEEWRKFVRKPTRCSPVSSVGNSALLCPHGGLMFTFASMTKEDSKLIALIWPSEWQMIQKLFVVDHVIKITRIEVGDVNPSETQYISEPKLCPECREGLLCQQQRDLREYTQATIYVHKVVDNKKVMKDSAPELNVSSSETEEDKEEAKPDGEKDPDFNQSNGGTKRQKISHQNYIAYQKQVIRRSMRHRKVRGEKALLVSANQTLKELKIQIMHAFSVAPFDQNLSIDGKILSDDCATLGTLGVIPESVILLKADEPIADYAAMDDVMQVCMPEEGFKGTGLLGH
Outline: as §1

USP5 = target: T4, USP5 (UniProt P45974)
T4 sequence (whole entry): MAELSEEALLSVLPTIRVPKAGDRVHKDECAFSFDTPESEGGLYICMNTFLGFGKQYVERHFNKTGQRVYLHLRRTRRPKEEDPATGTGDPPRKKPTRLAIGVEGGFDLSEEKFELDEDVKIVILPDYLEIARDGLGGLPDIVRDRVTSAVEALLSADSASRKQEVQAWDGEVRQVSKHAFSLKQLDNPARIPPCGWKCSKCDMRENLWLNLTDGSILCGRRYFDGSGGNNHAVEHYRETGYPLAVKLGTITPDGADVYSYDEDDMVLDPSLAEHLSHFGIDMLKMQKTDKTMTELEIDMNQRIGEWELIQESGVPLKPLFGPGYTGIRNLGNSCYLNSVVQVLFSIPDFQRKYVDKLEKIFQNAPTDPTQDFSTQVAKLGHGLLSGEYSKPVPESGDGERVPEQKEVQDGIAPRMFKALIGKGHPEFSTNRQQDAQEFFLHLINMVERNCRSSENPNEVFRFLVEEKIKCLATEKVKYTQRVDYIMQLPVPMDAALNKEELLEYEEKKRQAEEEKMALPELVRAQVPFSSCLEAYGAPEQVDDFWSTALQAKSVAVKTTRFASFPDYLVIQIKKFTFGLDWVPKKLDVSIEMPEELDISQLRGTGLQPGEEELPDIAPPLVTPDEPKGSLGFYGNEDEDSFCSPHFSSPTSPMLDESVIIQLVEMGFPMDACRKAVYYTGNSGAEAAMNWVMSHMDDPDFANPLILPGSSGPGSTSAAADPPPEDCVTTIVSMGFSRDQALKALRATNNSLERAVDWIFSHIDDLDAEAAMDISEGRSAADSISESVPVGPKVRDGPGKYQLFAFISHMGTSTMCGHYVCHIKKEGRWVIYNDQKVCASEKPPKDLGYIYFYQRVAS
Outline: as §1

USP54 = USP54 (UniProt Q70EL1)
Outline: as §1

USP7 = USP7 (UniProt Q93009)
Outline: as §1

USP8 = target: T5, USP8 (UniProt P40818)
T5 sequence (whole entry): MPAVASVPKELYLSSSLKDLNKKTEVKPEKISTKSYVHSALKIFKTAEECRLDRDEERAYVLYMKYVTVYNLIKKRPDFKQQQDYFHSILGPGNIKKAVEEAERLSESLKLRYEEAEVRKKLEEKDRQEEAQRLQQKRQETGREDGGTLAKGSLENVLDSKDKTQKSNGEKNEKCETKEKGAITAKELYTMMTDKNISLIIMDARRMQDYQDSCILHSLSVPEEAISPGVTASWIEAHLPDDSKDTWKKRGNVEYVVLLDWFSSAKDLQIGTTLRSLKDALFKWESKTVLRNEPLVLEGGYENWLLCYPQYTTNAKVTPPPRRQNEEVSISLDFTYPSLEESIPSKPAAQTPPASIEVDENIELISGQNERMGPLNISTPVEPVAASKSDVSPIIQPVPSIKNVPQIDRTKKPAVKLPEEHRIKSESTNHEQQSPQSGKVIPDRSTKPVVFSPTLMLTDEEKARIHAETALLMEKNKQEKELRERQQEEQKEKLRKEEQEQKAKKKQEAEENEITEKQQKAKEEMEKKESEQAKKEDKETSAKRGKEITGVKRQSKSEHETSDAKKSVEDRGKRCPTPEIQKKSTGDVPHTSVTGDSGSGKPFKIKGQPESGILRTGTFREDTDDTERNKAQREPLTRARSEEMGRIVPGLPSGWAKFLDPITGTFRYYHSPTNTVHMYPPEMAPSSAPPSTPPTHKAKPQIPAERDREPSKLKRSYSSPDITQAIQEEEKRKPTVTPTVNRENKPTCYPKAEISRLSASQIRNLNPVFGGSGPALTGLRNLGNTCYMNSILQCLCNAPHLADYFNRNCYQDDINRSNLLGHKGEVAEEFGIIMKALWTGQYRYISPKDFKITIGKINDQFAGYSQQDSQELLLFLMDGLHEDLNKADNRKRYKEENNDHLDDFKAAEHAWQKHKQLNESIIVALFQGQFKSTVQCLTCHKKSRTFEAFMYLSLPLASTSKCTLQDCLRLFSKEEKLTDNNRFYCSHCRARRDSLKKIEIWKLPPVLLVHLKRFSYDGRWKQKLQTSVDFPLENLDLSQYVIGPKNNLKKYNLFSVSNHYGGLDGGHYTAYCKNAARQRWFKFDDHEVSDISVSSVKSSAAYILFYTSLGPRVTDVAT
Outline: as §1

USP9X = USP9X (UniProt Q93008)
Outline: as §1

UniProt O00487 = target: UniProt O00487
Outline: as §1

Measured: log2 ratio of Biotin-Ahx-Ub-VS probe labelling

USP9X, sequence (Q93008 whole entry): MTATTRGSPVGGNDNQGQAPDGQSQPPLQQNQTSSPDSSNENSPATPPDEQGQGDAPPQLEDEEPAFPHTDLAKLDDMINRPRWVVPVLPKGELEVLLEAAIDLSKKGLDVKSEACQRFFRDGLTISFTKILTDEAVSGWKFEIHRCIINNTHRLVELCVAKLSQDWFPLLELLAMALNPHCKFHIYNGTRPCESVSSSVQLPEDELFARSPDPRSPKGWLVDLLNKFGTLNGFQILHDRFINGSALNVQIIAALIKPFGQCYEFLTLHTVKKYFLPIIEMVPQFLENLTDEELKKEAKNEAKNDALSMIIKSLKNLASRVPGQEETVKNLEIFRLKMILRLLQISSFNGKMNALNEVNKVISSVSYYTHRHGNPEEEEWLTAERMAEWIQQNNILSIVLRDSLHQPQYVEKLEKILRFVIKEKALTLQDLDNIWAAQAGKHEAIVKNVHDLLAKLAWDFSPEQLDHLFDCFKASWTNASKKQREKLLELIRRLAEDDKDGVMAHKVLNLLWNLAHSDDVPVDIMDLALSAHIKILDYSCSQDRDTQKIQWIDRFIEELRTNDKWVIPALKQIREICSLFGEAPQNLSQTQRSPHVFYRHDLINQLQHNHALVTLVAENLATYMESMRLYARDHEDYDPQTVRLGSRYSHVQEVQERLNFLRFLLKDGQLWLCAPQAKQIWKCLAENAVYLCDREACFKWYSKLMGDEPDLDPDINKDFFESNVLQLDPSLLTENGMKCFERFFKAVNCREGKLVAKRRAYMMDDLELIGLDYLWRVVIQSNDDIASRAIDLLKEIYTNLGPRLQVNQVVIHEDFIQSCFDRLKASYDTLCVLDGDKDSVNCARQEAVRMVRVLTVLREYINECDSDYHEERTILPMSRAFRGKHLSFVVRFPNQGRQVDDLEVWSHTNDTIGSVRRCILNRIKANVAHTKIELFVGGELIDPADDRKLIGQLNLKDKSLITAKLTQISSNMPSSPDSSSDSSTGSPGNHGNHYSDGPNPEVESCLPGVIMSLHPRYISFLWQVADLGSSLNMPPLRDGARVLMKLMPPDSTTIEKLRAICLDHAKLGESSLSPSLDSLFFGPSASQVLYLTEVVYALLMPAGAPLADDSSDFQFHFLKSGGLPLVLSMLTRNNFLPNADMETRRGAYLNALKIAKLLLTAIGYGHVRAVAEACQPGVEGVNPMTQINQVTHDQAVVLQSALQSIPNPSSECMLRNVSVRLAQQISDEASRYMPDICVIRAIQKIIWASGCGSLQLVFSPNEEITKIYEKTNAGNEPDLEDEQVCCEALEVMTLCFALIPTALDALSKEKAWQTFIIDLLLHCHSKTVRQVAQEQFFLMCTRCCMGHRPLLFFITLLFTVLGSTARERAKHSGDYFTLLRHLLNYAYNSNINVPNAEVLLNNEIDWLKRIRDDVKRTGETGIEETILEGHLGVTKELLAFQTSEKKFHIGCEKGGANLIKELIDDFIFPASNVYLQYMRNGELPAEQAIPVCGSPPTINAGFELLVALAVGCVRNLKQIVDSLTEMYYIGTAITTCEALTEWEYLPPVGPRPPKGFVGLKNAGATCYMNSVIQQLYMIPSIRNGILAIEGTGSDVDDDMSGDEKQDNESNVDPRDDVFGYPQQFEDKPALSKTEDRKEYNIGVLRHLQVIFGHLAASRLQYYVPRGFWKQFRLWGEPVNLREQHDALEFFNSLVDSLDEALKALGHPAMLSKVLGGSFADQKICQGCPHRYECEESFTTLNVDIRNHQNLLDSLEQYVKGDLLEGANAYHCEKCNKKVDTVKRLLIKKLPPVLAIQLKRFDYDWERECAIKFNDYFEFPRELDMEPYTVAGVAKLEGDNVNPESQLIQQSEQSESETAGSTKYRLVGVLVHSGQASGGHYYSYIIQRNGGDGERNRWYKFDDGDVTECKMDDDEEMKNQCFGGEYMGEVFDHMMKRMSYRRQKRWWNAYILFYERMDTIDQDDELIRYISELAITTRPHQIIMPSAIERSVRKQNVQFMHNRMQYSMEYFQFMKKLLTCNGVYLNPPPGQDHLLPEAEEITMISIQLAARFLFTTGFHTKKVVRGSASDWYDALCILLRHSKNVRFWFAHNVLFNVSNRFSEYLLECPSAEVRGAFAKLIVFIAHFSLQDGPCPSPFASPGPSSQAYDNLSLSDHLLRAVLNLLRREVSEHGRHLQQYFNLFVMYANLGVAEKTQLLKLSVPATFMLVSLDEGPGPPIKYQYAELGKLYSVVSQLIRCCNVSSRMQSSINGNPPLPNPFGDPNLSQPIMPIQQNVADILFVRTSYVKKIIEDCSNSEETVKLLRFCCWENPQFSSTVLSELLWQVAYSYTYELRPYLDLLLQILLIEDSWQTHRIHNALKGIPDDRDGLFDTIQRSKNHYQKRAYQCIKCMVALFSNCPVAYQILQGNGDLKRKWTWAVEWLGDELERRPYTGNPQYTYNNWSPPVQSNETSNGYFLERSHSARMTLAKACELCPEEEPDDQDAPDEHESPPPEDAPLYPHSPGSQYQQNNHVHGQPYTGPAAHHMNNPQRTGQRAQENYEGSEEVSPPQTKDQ
USP7, sequence (Q93009 whole entry, looked up): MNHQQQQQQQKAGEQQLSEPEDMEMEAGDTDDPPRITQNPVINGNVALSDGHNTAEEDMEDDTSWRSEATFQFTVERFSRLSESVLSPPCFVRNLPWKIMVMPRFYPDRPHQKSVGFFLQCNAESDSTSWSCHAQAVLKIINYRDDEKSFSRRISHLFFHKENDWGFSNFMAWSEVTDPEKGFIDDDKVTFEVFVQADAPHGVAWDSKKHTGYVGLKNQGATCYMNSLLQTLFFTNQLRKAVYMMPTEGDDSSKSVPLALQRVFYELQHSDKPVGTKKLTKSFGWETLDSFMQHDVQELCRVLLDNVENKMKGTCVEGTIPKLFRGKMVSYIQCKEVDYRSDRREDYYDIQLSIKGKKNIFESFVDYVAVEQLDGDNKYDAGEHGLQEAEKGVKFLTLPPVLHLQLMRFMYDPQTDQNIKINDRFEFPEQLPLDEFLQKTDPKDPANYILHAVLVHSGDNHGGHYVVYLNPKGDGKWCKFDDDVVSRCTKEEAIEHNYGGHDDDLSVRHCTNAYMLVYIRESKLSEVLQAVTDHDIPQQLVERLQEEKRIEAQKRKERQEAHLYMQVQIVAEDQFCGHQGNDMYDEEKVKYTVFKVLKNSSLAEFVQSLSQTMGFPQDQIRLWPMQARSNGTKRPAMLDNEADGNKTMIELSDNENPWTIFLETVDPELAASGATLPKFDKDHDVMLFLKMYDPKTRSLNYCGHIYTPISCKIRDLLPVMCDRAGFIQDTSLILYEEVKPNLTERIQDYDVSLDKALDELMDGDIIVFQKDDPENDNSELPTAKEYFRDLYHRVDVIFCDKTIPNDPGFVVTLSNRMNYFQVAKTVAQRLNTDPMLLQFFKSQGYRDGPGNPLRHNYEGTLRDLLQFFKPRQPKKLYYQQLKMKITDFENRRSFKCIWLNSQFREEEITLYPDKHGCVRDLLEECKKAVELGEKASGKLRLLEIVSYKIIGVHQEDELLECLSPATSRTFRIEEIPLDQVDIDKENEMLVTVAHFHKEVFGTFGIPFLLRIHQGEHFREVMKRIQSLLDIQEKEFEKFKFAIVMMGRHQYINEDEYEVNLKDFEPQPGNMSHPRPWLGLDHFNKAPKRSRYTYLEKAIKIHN
UniProt O00487, sequence (O00487 whole entry): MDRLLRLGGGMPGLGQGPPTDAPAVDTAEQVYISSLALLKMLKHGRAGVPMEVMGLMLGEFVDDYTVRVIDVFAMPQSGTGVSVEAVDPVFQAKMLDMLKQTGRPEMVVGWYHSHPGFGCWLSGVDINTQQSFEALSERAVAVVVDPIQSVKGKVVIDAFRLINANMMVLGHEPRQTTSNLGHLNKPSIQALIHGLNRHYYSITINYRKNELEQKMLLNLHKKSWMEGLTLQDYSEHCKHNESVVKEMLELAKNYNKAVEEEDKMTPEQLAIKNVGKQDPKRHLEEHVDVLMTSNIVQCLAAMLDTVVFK
USP46, sequence (P62068 whole entry): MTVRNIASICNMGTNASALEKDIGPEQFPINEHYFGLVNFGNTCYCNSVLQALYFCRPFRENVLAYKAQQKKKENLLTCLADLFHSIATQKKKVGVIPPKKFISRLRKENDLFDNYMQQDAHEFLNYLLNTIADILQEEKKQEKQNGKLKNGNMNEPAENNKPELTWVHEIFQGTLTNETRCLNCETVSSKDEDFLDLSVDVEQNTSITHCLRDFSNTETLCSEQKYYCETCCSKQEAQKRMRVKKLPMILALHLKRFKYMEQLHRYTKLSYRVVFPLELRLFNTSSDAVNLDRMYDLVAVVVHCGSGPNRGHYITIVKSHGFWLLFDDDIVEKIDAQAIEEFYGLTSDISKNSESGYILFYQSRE

Cc1ccc(CC(CO)CNC(=O)CCl)cc1 (stereo not given)
inactive: USP42 -0.0167 | USP46 -0.000866 | USP47 -0.102 | USP48 -0.405 | USP5 -0.182 | USP54 0.455 | USP7 -0.381 | USP8 -0.322 | USP9X -0.363 | UniProt O00487 -0.242

O=C(CCl)Nc1cccc2ncccc12
inactive: USP42 0.41 | USP46 0.096 | USP47 0.325 | USP48 -0.121 | USP5 0.466 | USP54 -0.107 | USP7 -0.116 | USP8 -0.176 | USP9X -0.112 | UniProt O00487 0.0189

CN(C)S(=O)(=O)c1ccccc1CNC(=O)CCl
inactive: USP42 0.185 | USP46 0.0777 | USP47 -0.336 | USP48 -0.169 | USP5 0.419 | USP54 0.535 | USP7 -0.218 | USP8 -0.15 | USP9X -0.0424 | UniProt O00487 0.0834

Cc1cc(C2CCCN2C(=O)CCl)nn1C.Cl (stereo not given)
inactive: USP42 0.512 | USP46 -0.144 | USP47 -0.308 | USP48 -0.159 | USP5 -0.0636 | USP54 -0.39 | USP7 -0.329 | USP8 -0.274 | USP9X -0.131 | UniProt O00487 -0.229
